# Whole data set: some 33,000 sequences, median “E-score (-0.5 to 0.5)” near -0.056, cut for the highest 2% near 0.38. The sample as a whole holds a higher share of the highest values than the screen did.
# Biological target: Stb4 (UniProt P50104)
# Experiment: PBM E-score (8-mer binding enrichment) (E-score (-0.5 to 0.5)); higher = stronger / more preferred TF binding
# Settings: protein concentration: 200 nM; construct: GST-DNA-binding domain
# Method: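 Universal 'all 10-mer' protein binding microarrays (Agilent AMADID 015681) probed with GST-tagged S. cerevisiae TFs (full-length or DBD) made by in vitro transcription/translation (PURExpress), about 100-200 nM. Bound TF was detected with fluorescent anti-GST. Each ungapped 8-mer (which stands for itself and its reverse complement) is scored by the PBM enrichment score (E-score), a modified Wilcoxon-Mann-Whitney statistic from -0.5 to +0.5, computed with the Universal PBM Analysis Suite. Scale: above 0.35 generally sequence-specific binding.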
# Sequence of UniProt P50104 (P50104 whole entry): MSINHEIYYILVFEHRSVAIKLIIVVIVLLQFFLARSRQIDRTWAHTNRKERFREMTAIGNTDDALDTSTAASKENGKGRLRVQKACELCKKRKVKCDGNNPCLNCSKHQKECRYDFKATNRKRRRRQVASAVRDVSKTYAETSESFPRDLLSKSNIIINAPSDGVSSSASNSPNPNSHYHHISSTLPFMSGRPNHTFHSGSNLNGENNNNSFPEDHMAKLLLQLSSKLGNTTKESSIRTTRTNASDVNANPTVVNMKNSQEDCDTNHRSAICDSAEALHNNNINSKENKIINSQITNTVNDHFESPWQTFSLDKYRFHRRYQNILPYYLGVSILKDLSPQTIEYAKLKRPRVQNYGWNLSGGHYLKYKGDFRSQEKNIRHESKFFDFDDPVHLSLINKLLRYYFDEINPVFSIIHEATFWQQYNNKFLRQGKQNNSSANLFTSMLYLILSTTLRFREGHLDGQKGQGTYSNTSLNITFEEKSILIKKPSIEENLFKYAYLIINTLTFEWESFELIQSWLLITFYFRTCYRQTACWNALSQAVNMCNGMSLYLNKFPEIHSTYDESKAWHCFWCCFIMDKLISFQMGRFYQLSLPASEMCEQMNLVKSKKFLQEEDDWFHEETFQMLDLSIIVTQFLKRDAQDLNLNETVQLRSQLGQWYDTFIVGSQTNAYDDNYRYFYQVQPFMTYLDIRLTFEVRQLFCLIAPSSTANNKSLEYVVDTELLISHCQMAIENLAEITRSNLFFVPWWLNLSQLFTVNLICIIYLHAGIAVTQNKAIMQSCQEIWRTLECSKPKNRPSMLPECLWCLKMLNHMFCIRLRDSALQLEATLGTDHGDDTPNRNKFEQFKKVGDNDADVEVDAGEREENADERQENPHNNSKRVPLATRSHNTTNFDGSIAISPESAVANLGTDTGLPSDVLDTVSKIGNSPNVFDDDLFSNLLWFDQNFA
row,Sequence,PBM E-score
1,AGCTCGGG,0.443
2,GTAACCTA,0.0635
3,GGGCCGAA,0.314
4,ACTCGGTA,0.322
5,GTCCGACA,0.213
6,AGACTGGC,-0.17
7,TCTAAAAA,0.0389
8,AGAATGGC,-0.0824
9,ACATCCGC,0.382
10,GATGCCGA,0.411
11,CGCCGGAC,0.146
12,ACCGAGGA,0.323
13,CCCGGACA,0.264
14,GACTCAGC,-0.191
15,ACTTCCGC,0.379
16,AATGTCCC,0.169
17,AAGCTTGC,-0.209
18,AGCCGAAC,0.411
19,CGGACAAG,0.138
20,ATTGGATA,-0.121
21,AGTTCGGG,0.426
22,GCTGACGA,-0.346
23,CCGATACG,0.307
24,CACCTCCA,-0.167
25,GTTCGGAA,0.474
26,AATTTCGA,-0.152

row,Sequence,PBM E-score
1,CGGAACGC,0.407
2,ACCCTCGA,-0.165
3,CCCTCGCA,-0.0413
4,CTACGGAA,0.222
5,GTCCTGAA,-0.197
6,CCGGGACA,0.326
7,ATCCCTTC,-0.183
8,TACGAGAA,-0.113
9,ATCCGGGC,0.405
10,GTCTAAAA,-0.0585
11,ATGTTCGC,-0.118
12,TCACATCA,-0.0958
13,GTACGGGA,0.222
14,ATGGGTGG,-0.0789
15,AACTCCGG,0.352
16,GGTCCCGA,0.39
17,CTTTCGGC,0.386
18,AAGAGGCA,-0.186
19,CCGGATAC,0.409
20,AGGGAAGA,-0.277
21,CCCGAACG,0.378
22,CACGGAAA,0.352
23,TATCCAAA,-0.184
24,GCGACCCA,-0.00585
25,AGTTAGAG,-0.174
26,AAAGCCAG,-0.246

row,Sequence,PBM E-score
1,CCGGCCCA,0.17
2,ACCCGACC,0.382
3,CTTCCGCA,0.331
4,AACTTCCG,0.451
5,CGTCGGGA,0.383
6,ATGCCGAA,0.433
7,AACTAAGT,-0.0531
8,CACTAAAC,-0.0976
9,CCCTATGC,-0.0929
10,ATCTATGA,-0.0937
11,GTCGAGGA,-0.239
12,CTCGGGAC,0.45
13,ACCGAAGG,0.243
14,CACGCTCG,0.119
15,CGGGTTTA,0.389
16,AACCGACG,0.304
17,GTGTCGTA,-0.0741
18,ACGATCCC,0.192
19,AACGGAAA,0.393
20,CCGGGATC,0.384
21,AGGGTATA,-0.029
22,CTTCCGTC,0.341
23,AGTTAAAA,0.045
24,CGGAAAGA,0.407
25,ATGCTCGC,-0.239
26,CTGAGCTC,-0.172

row,Sequence,PBM E-score
1,CCGAATCG,0.405
2,ACCCCCGA,0.317
3,TACCGAAA,0.385
4,ATTACCAG,-0.105
5,AGTTCCGG,0.419
6,CCGAGTCA,0.381
7,AGTGCCGG,0.301
8,GCCGAGAA,0.406
9,AGATGAAC,-0.0339
10,CGAGAAGA,0.0362
11,AACTGAAA,-0.121
12,GACGAGCC,-0.0685
13,ACTCTCGA,-0.214
14,AATCGGAT,0.424
15,CCTATCCA,-0.196
16,CCGGATCG,0.413
17,ATTATCCC,0.0679
18,CTATCCAC,-0.0315
19,CTGAGGTC,-0.243
20,TCAGAAGA,-0.217
21,CGATCAAA,0.0532
22,ACCGAGAT,0.407
23,ATCAACAC,-0.101
24,GTCGAGAC,0.0445
25,CGGATATC,0.426
26,CGCGGGAG,0.172

row,Sequence,PBM E-score
1,GTCGTCCA,-0.096
2,ACGACCGA,0.0769
3,AGGAACGA,0.0238
4,AATACCAT,-0.115
5,CCCGGGTA,0.407
6,ATTCATTC,0.172
7,GATCCGCC,0.273
8,AGTTCCTA,0.00074
9,AGAGTGCG,-0.164
10,ATGTCGGC,0.138
11,CGCTCGCC,-0.0544
12,CATTCGGA,0.383
13,CCGCTTTA,0.138
14,ATGCGGAA,0.332
15,CCCGAGAA,0.44
16,CTCTCGTC,-0.0633
17,GGCGTTCA,-0.0303
18,GTGCGTCA,-0.101
19,ACGTCGGA,0.389
20,AGTTTCGA,-0.131
21,CAGATAGC,-0.0171
22,GTCCCCGA,0.288
23,ACACCGTG,0.106
24,GATCCCAA,-0.0342
25,ACATTTCC,0.141
26,GTCGAAAC,-0.0645

row,Sequence,PBM E-score
1,GACCTGGA,-0.196
2,CCTTCGGC,0.335
3,ATCCGGTA,0.322
4,ATCTCGGC,0.442
5,GATCGGGA,0.359
6,CGGATCAA,0.401
7,CGTGCCGC,0.0918
8,CCCGCCAG,0.0645
9,GCCCGGGA,0.308
10,CACCGTCA,-0.13
11,AAGCGGCA,0.133
12,AATCGGCT,0.344
13,AGCTCCGG,0.301
14,ACGAGTAG,-0.11
15,TGATATCA,-0.281
16,CCGGGCCG,0.382
17,CAGCCGAA,0.392
18,TGACCCAA,-0.235
19,CGGTCGGA,0.388
20,TACCGGAA,0.394
21,TACATCCA,-0.202
22,CTCGGAAG,0.48
23,CATTTTGA,-0.162
24,ACGTCGGG,0.349
25,ATGGGCTA,-0.084
26,ATCCACGG,0.109

row,Sequence,PBM E-score
1,CCGACGCC,0.343
2,GGTCCGAC,0.292
3,AGAGGTTC,0.0565
4,TATTCCGA,0.462
5,CTTCCAAA,-0.174
6,ACGGTGTC,0.0812
7,CTATCGGC,0.26
8,CCGCGGAA,0.352
9,AATCGGAC,0.133
10,CGTCCCAA,-0.155
11,CAGCTTTA,-0.0389
12,CTTTCGTA,-0.177
13,GATTAGCA,-0.177
14,CGGTGGAG,0.121
15,ACGAGCGG,0.0575
16,ATCGGCTG,0.328
17,ACGGGCCT,0.0389
18,CAGGATAG,-0.0723
19,CCACGGCG,-0.0429
20,GCGACCAA,-0.183
21,CAATTCTA,-0.196
22,AAGCCGAC,0.26
23,ATCCGAAT,0.48
24,CAGGAAGG,-0.208
25,AAGCTAGG,0.0266
26,ATCAAGGC,-0.111

row,Sequence,PBM E-score
1,GCGGAAGA,0.317
2,CCGGTTAA,0.334
3,GGAGAGAA,0.0164
4,AAGTCGGA,0.372
5,CTTCGGCA,0.443
6,ACCTCGTC,-0.0708
7,TCGAGGAA,-0.13
8,TCCGCCGA,0.403
9,ATCTGACC,0.104
10,CCTGGCAG,-0.289
11,CTATTCCC,0.0798
12,GCTCGGCA,0.443
13,CTATTGCA,-0.0693
14,CCGGGCCA,0.18
15,CTCGGGCC,0.343
16,CGGGGATC,0.279
17,CTAGGATA,-0.0673
18,CACACATG,-0.15
19,ACGACGCG,-0.0636
20,CGGTAGGA,0.136
21,CCAGTAAA,-0.0636
22,AGGGTAGA,-0.166
23,CTTCTTTA,-0.0675
24,AGACAGCA,-0.0333
25,TACGAAAA,-0.0536
26,ATGCCTTC,-0.0568

row,Sequence,PBM E-score
1,TATCCTGA,-0.0875
2,CACCGGAC,0.215
3,AGATTCCG,0.389
4,GGGTCACA,-0.0305
5,AGCCTAGG,-0.0301
6,AATAACTC,-0.0405
7,ACAGTCAG,-0.0929
8,CGTATTGA,-0.271
9,AGCTTCCA,0.0259
10,CAACCGAA,0.289
11,GCGAGCAC,-0.135
12,GAACGTCA,-0.175
13,CTCGGGTA,0.478
14,CCATCCGA,0.453
15,CATCCGGG,0.397
16,AGAGATTC,-0.00647
17,ACCAAGGA,0.00373
18,CTTCGAAC,-0.00115
19,ACGAATCG,0.0102

# From the supplement of paper PMC3334620
